An excerpt weighted towards active compounds, which were near 4% of everything screened.
GDH-TPI inh: counter-screen for M. tuberculosis FBA inhibitors: GDH-TPI coupled enzymes. GDH-TPI coupled enzyme counterscreen, NADH absorbance. inhibition, % at 4.8 µM. actives 1.2% (n = 360,000). AID 588335; in the data active means inhibition above about 30%
UGM FP inh: inhibitors of M. tuberculosis UDP-galactopyranose mutase | inhibition, % at 10 µM | purified UGM, fluorescence polarization probe displacement | AID 504406 | actives 0.06% (n = 320,000) | P9WIQ1; in the data active means inhibition above about 10%, passing the limit was not always enough; inconclusive means no clear call, values can overlap the other calls
Target sequence (P9WIQ1 whole entry, looked up): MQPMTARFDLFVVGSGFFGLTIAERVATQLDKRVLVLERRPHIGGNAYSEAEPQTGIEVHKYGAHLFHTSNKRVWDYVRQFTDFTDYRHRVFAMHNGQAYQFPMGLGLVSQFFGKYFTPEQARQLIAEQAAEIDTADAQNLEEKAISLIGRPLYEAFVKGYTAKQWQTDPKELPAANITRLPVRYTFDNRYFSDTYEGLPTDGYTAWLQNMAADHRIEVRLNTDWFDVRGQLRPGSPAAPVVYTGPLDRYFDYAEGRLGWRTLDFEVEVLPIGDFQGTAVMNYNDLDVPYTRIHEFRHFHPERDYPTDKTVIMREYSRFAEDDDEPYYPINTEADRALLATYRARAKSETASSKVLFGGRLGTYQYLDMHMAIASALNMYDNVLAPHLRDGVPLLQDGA
Mtb bLac sens: beta-lactam sensitization of Mtb H37Rv | M. tuberculosis H37Rv growth with meropenem, percent inhibition | inhibition, % at 25 µM | actives 0.27% (n = 330,000); call rule not given here;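 further: growth measured after seven days incubation then overnight dye step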
RecA intein inh: blocks M. tuberculosis RecA intein splicing. P9WHJ3. cell-free RecA intein splicing, fluorescence. inhibition, % (concentration not given with the values). actives 0.75% (n = 290,000); in the data active means inhibition above about 30%; inconclusive means no clear call, values can overlap the other calls
FBA Mtb inh: Mtb fructose-bisphosphate aldolase inhibition | P9WQA3 | purified M. tuberculosis FBA, fluorescence read-out | inhibition, % at 1 µM | actives 2.3% (n = 360,000) | AID 588726; in the data active means inhibition above about 27%
Rv3671c inh: inhibitors of M. tuberculosis serine protease Rv3671c | AID 2606 | actives 0.048% (n = 320,000) | inhibition, % at 5.96 µM; in the data active means inhibition above about 38%;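 further: extracellular domain of Rv3671c used as enzyme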
Of the large screens only hits and unclear results are named; the others gave an inactive call; ! = not active in a repeat.

COc1ccc(C=NNc2nc3ccccc3s2)cc1	none (no result: UGM FP inh, Mtb bLac sens, RecA intein inh, Rv3671c inh)
COc1cccc(CNC(=O)Cc2ccc(NC3=NC4CS(=O)(=O)CC4S3)cc2)c1 (stereo not given)	none
COC(=O)Nc1ccc2ccc3c(NC(=O)OC)ccc4ccc1c2c43	GDH-TPI inh 43.9, FBA Mtb inh active (no result: UGM FP inh, Mtb bLac sens, RecA intein inh, Rv3671c inh)
COc1ccc(NC(=O)CN(C)C(=O)c2oc3c(ccc4ccccc43)c2C)cc1	none (no result: RecA intein inh)
Cc1ccc(/C=N/Nc2nc(Cl)c(Cl)cc2Cl)s1	GDH-TPI inh 31.2
C=CCn1c(=O)c(C(=O)Nc2ccccc2C)c(O)c2ccccc21	none (no result: UGM FP inh, Mtb bLac sens, Rv3671c inh)
CC(CNC(=O)CCC(=O)N1CCOc2ccc(Cl)cc21)c1ccccc1 (stereo not given)	none
Cc1cccc(NC(=O)c2ccccc2NC(=O)c2ccccc2)n1	none
CC(=O)Nc1ccc(-c2nc3ccccc3c(=O)o2)cc1	none
CC(=O)Nc1cccc(-c2ccnc3c2CC(C(=O)Nc2ccc(Cl)cc2)O3)c1 (stereo not given)	none (no result: UGM FP inh, Mtb bLac sens, RecA intein inh, Rv3671c inh)
Cc1ccc(C)c(N2CCN(S(=O)(=O)c3c(C)noc3/C=C/N(C)C)CC2)c1	GDH-TPI inh 36 (no result: UGM FP inh)
COc1cccc(OCc2ccc(C(=O)NCC3CCCO3)cc2)c1 (stereo not given)	none (no result: UGM FP inh)
Cc1ccc(/C=C/C(=O)OCC(=O)N(C)c2c(N)n(Cc3ccccc3)c(=O)[nH]c2=O)o1	GDH-TPI inh 38.4 (no result: UGM FP inh, Mtb bLac sens, RecA intein inh, Rv3671c inh)
COc1cccc(-c2cc3nc(-c4ccccc4)cc(=O)n3[nH]2)c1	FBA Mtb inh 84
Cc1nnc(NC(=O)c2oc3c(ccc4ccccc43)c2C)s1	GDH-TPI inh 32.2
O=C1C2C3C=CC(CC3)C2C(=O)N1/N=C/c1ccc(O)cc1 (stereo not given)	GDH-TPI inh 32
CC1(C)Cc2ccccc2-c2nc(NCCCO)n(-c3ccccc3)c(=O)c21	FBA Mtb inh 198
CC(C)c1ccc(/C=C2\SC(N3CCOCC3)=NC2=O)cc1	GDH-TPI inh 31.7
Cc1ccc(C(=O)Nc2ncccc2C)cc1S(=O)(=O)N1CCCCC1	none
CC(Oc1ccc2c3c(c(=O)oc2c1)CCC3)C(=O)NC1CCN(Cc2ccccc2)CC1 (stereo not given)	none
O=C1/C(=N\S(=O)(=O)c2cccs2)C([n+]2ccc(CCCc3ccccc3)cc2)=C([O-])c2ccccc21	none
CCOC(=O)C1(C#N)Cc2ccccc2C1	none (no result: UGM FP inh, Mtb bLac sens, RecA intein inh, Rv3671c inh)
O=C(CN1C(=O)S/C(=C\c2ccc(F)cc2)C1=O)NC1C=CS(=O)(=O)C1 (stereo not given)	GDH-TPI inh 33
CCCCc1nnc(NC(=O)c2ccc3[nH]c(=O)c(=O)[nH]c3c2)s1	GDH-TPI inh 45.9
O=C(Nc1ncc(Cc2cccc(C(F)(F)F)c2)s1)c1ccc(-c2cccc([N+](=O)[O-])c2)o1	GDH-TPI inh 54.3
Cc1cccc(S(=O)(=O)NC(=O)C2(C)CCN2C(=O)c2sccc2C)c1 (stereo not given)	none (no result: UGM FP inh, Mtb bLac sens, RecA intein inh, Rv3671c inh)
CN=C1SC(CC(=O)Nc2ccccc2F)C(=O)N1/N=C/c1ccc(O)c(OC)c1 (stereo not given)	GDH-TPI inh 52
CCOc1cc(/C=C2\CCCc3c2nc2ccccc2c3C(=O)O)ccc1OC	UGM FP inh 44.4
CCCCNC(=O)c1cnc(Cc2c[nH]c3ccccc23)c(I)c1	none (no result: UGM FP inh, Mtb bLac sens, RecA intein inh, Rv3671c inh)
COc1cccc(/C=N/n2c(-c3ccco3)nc3ccccc3c2=O)c1OC	UGM FP inh 11
COc1ccc(C(=O)Nc2nnc(-c3ccco3)s2)cc1	GDH-TPI inh 46
Nc1nc2c(s1)CCc1c-2cnn1-c1ccccc1	RecA intein inh 98
Cn1c(=O)c2cc(NC(=O)CCc3cccnc3)ccc2n1Cc1cccc(C(F)(F)F)c1	FBA Mtb inh 141 (no result: UGM FP inh, Mtb bLac sens, RecA intein inh, Rv3671c inh)
C=CCn1c(-c2cccs2)nc2nc3ccccc3nc21	FBA Mtb inh active
O=C1CC(c2cccnc2)=NN1c1ccccc1	RecA intein inh 64.4
Nc1c(Cl)ncnc1N/N=C/c1cccc(O)c1	GDH-TPI inh 42
CCOC(=O)c1c(C)[nH]c(C(=O)OCC(=O)Nc2ccccc2)c1C	none (no result: RecA intein inh)
Cc1cn([C@H]2C[C@H](O)[C@@H](/C=C/C(=O)NCCc3cccs3)O2)c(=O)[nH]c1=O	none (no result: GDH-TPI inh, UGM FP inh, Mtb bLac sens, RecA intein inh, Rv3671c inh)
Cc1nc(NC(=O)/C=C/c2ccc(F)cc2)sc1C(=O)N(C)C	GDH-TPI inh 33.9
O=C(CC1OC(=O)c2ccccc21)c1ccco1 (stereo not given)	GDH-TPI inh 41.4
O=C(NCC(O)c1ccc([N+](=O)[O-])cc1)C1=COCCO1 (stereo not given)	none (no result: RecA intein inh)
C/C=C(/C)C(=O)O[C@@H]1c2c(ccc3ccc(=O)oc23)OC(C)(C)[C@@H]1OC(=O)/C(C)=C\C	none
COc1cc2nc(N3CCN(C(=O)OCc4ccccc4)[C@H](C(=O)NC(C)(C)C)C3)nc(N)c2cc1OC	FBA Mtb inh 89 (no result: Mtb bLac sens, RecA intein inh)
C=CCn1c(SCC(=O)NCC2CCCO2)nnc1-c1ccncc1 (stereo not given)	none (no result: RecA intein inh)
CCOc1ccc(N2C(N)=NC(N)=NC2(C)C)cc1	none
Cc1cc(C)c2c(N)c(C(=O)N3CCCCCC3)sc2n1	none
CCCc1nc2nc(C)c(NS(=O)(=O)c3ccc(C4CCCCC4)cc3)c(=O)n2[nH]1	none (no result: RecA intein inh)
CC(=C/c1ccccc1)/C=C1/SC(N2CCOCC2)=NC1=O	GDH-TPI inh 32.0, Mtb bLac sens inconclusive
CCCOc1ccc(/C=C/c2c([N+](=O)[O-])c(=O)n(C)c(=O)n2C)cc1	GDH-TPI inh 39
CCOC(=O)c1c(S(=O)(=O)NC2CCN(C(=O)OCC)CC2)c(C)n(C)c1C	none
CC1(C)Cc2c(c(N3CCOCC3)nc3sc(C(N)=O)c(N)c23)CO1	GDH-TPI inh 32
Cc1[nH][nH]c(=O)c1C(c1ccc(-c2ccc(C(=O)O)cc2)o1)c1c(C)[nH][nH]c1=O	none (no result: UGM FP inh, Mtb bLac sens, RecA intein inh, Rv3671c inh)
CCOC(=O)c1ccc(-c2ccc(/C=N/NC(=O)CN(c3ccccc3Br)S(C)(=O)=O)o2)cc1	GDH-TPI inh 32.5
CC(C)n1c(O)c(N=NC(=O)CNC(=O)CCc2ccccc2)c2ccccc21	GDH-TPI inh 31
Fc1ccc(-n2c(-c3ccco3)nc3nc4ccccc4nc32)cc1	FBA Mtb inh 126
O=[N+]([O-])c1ccc2oc(C(O)c3cccc(Cl)c3)cc2c1 (stereo not given)	none
CCOC(=O)c1c(-c2ccccc2)oc2ccc(OCC(=O)NNC(=O)CCCC(=O)O)cc12	FBA Mtb inh 157 (no result: Rv3671c inh)
COCCNC(=O)CN(C(=O)CCC(=O)Nc1ccccn1)c1ccc(C)cc1C	none
Cc1ccc(S(=O)(=O)N2CCN(C(=O)COC(=O)CNC(=O)c3ccccc3F)CC2)c(C)c1	none (no result: UGM FP inh, Mtb bLac sens, RecA intein inh, Rv3671c inh)
C/C(=N\Nc1ccc(S(=O)(=O)N2CCCCC2)cn1)c1ccc(O)cc1	GDH-TPI inh 33.6 (no result: RecA intein inh)
CNC(=O)c1nnsc1S(=O)(=O)c1ccc(Cl)cc1	RecA intein inh 39.8 (no result: UGM FP inh, Mtb bLac sens, Rv3671c inh)
Cc1cc(=O)n2[nH]c(-c3ccc(C(C)(C)C)cc3)cc2n1	FBA Mtb inh 36
CCOC(=O)C1CCCN(C(=O)Cn2nc(C)n3c(cc4c(OC)cccc43)c2=O)C1 (stereo not given)	Mtb bLac sens inconclusive, FBA Mtb inh 193
Cc1cc(C)cc(N2CCCn3c2nc2c3c(=O)[nH]c(=O)n2C)c1	none
CCCN(CC(=O)Nc1ccccc1C)C(=O)CCCNC(=O)c1ccc(Cl)cc1	none (no result: UGM FP inh, Mtb bLac sens, RecA intein inh, Rv3671c inh)
CS(=O)(=O)Nc1ccc(C2=NN(C(=O)CCCC(=O)O)C(c3cccs3)C2)cc1 (stereo not given)	FBA Mtb inh active
C/C(=N\NC(=O)c1ccccc1Cl)c1c(O)n(C2CCCCC2)c(=O)[nH]c1=O	GDH-TPI inh 37
CCOC(=O)Cn1nc(C)n(-c2ccccc2)c1=O	none
Nc1nc(Nc2cccc(F)c2)nc(N2CCOCC2)c1[N+](=O)[O-]	GDH-TPI inh 37
Cc1ccc(S(=O)(=O)/N=C2\C=C(Nc3ccc(O)cc3)C(=O)c3ccccc32)cc1	none (no result: RecA intein inh)
